Shiga inhibitor: inhibitors of Shiga toxin in Vero cells. Vero cells, Shiga toxin protein synthesis inhibition reporter. 290,000 compounds, 9.2% hits. inhibition, % at 38.7 µM; in the data active = inhibition mostly above about 28%, no sharp cut-off; inactive = mostly below about 43%
Pf growth 96h: P. falciparum growth inhibition at 96 hours; P. falciparum luciferase reporter growth, 96 h; Potency, µM (highest dose often 28.7 µM), most hits filed as inhibitors; 320,000 compounds, 6.9% hits; AID 504834
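Compounds incubated with erythrocytes infected by luciferase-expressing P. falciparum (2% hematocrit, 0.05% parasitemia final) for 96 hours, 37 C in 5% CO2. Growth inhibition scored as decreased luciferase luminescence.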
Pf growth 48h: P. falciparum growth inhibition at 48 hours (one generation); AID 504832; P. falciparum luciferase growth in erythrocytes, 48 h; Potency, µM (doses to about 28.7 µM), hits mostly inhibitors; 310,000 compounds, 5.9% hits
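First compound was added to culture medium, then infected red cells at 0.1% parasitemia and 2% hematocrit (final). After incubation at 37 C under 5% CO2, luciferase detection reagent was dispensed and light output recorded.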
Lassa entry inh: blocks Lassa virus binding to or entry into cells; Lassa virus pseudotype entry inhibition, cell reporter; Potency, µM (highest dose often 37.9 µM), hits mostly inhibitors; 300,000 compounds, 1.2% hits; calls by dose curve; tested in HEK293 cells; note: nearly all actives have a fitted effect of over 50% in size
CHX counter: counter-screen for Shiga toxin inhibitors: cycloheximide protein synthesis inhibition | cell reporter, cycloheximide protein synthesis inhibition counterscreen | max response, % | 300,000 compounds, 12% hits | AID 2314; in the data active = max response mostly above about 13%, no sharp cut-off; inactive = mostly below about 14%; note: read at 38.3 µM for the half of the compounds with a filed dose
Marburg entry inh: blocks Marburg virus binding to or entry into cells; Marburg virus pseudotyped entry inhibition, cell reporter; Potency, µM (series often up to 37.8 µM), hits mostly inhibitors; 300,000 compounds, 1.8% hits; calls by dose curve; tested in HEK293 cells
A number is an active result; . = inactive; ? = inconclusive; / = not tested or not shown; [ ] = another dose, or the depositor's remark. The list is not random: actives were taken first. Their share in the collection is about 19%. Unless noted, calls come from the whole dose curve; as a rule, active = well fitted inhibition curve with a large enough effect; inconclusive = small, poorly fitted or top-dose-only effect, or another doubt; inactive = no such curve, though single readings can be large or run the other way.

SMILES	Shiga inhibitor	Pf growth 96h	Pf growth 48h	Lassa entry inh	CHX counter	Marburg entry inh
COc1cccc(C2CC(c3cccs3)=NN2C(=S)Nc2ccccc2)c1OC (stereo unspecified)	.	.	?	.	.	.
O=C1c2ccccc2NC2(CCCC2)N1N=C1CCCC1	74	.	.	/	29	/
COc1cc(C2Nc3ccc4ncccc4c3C3=C2C(=O)CCC3)ccc1O (stereo unspecified)	.	?	?	?	20.6	.
COCCN1C=C(C(=O)OC)C(c2cc3c(cc2Br)OCO3)C(C(=O)OC)=C1	.	?	5.9µM	.	.	.
Cc1ccc(S(=O)(=O)N[C@H](C(=O)OCC(=O)NC(=O)Nc2ccc3c(c2)OCCO3)C(C)C)cc1	.	.	.	?	19	.
CC(=O)NC(=C(Cl)Cl)S(=O)(=O)c1ccccc1	65.9	?	?	?	36.3	10µM
CCc1ccccc1NC(=S)N1N=CCC1c1ccccc1 (stereo unspecified)	.	.	?	.	17	?
Cc1ccc(SCCC(=O)NCC2CCCO2)cc1 (stereo unspecified)	.	/	.	.	13	.
CCS(=O)(=O)N1CCc2cc(C(=O)Nc3cc(C)cc(C)c3)ccc21	/	/	/	.	/	.
O=[N+]([O-])c1ccccc1/C=C/C=N/N1CCCCC1	63	.	.	?	66	?
Cn1ccnc1SCC(=O)c1ccc2ccccc2c1	88	.	.	.	39	?
COc1ccc(C(=O)COC(=O)c2ccccn2)c(OC)c1	/	/	/	?	/	.
COC(=O)c1ccccc1NC(=O)Cn1nnc(-c2ccc3c(c2)OCO3)n1	.	.	.	.	.	.
CCOC(=O)C1=C(N)Oc2ccc3ccccc3c2C1c1cccc(O)c1 (stereo unspecified)	.	.	?	/	.	/
CCC(Sc1nnc(-c2ccc(C)c(Cl)c2)n1CC)C(=O)Nc1nccs1 (stereo unspecified)	.	.	?	?	.	?
CCOC(=O)c1c(NC(=O)c2cccs2)sc(CC)c1-c1cccs1	.	10.4µM	/	.	.	?
O=C(NCCC(=O)N1CCCC1)c1ccccc1Cl	.	.	.	/	17.5	/
Cc1cc(C(=O)NNS(=O)(=O)c2ccc(C(C)(C)C)cc2)nn1C(C)(C)C	.	.	10µM	/	.	/
CCN(CC)CCNC(=S)Nc1ccc2nc(N3CCN(C)CC3)cc(C)c2c1	.	.	10µM	?	.	?
Cn1cc(CCCC(=O)NCc2cccc(Br)c2)c2ccccc21	/	/	/	.	/	/
Cc1cc(C(=O)Nc2ccc(S(=O)(=O)Nc3onc(C)c3C)cc2)cs1	.	.	.	.	.	.
O=C(O)C1C2C=CC(C2)C1C(=O)N1CCOCC1 (stereo unspecified)	.	?	.	.	.	.
CC1(C)CNC(=O)c2sc(NC(=O)c3ccccc3Cl)nc2C1	.	.	.	.	17	?
Cc1cc(C)c2cc(C#N)c(SCC(=O)NCc3ccco3)nc2c1	.	.	.	.	.	.
O=C(N/N=C/c1ccc(OC(=O)c2ccccc2)cc1)c1cccc(O)c1	.	.	?	?	.	.
SMILES	Shiga inhibitor	Pf growth 96h	Pf growth 48h	Lassa entry inh	CHX counter	Marburg entry inh
c1ccc(-c2cnc(SCCN3CCOCC3)n2CC2CCCO2)cc1 (stereo unspecified)	.	?	.	?	.	.
O=C(NC(=S)NCC1COc2ccccc2O1)c1ccccc1 (stereo unspecified)	.	?	.	.	.	.
COc1ccc(-c2nn(CC(=O)NCCc3ccccc3)c(=S)n2C)cc1	.	?	.	12.6µM	.	?
COc1ccc(-c2ccc(-c3nc4ccc(C)cn4c3NC3CCCCC3)cc2OC)cc1	/	12µM	12µM	/	/	/
CCCc1c(NC(=O)Nc2ccc(Cl)cc2Cl)cnn1-c1ccccc1	.	?	.	?	.	0.89µM
COc1ccc(CCn2c(=N)c(C(=O)NC3CCCC3)cc3c(=O)n4cccc(C)c4nc32)cc1	.	0.522µM	0.828µM	/	.	/
Cn1nnnc1SCC(=O)NC1CCCc2ccccc21 (stereo unspecified)	.	.	?	?	.	.
COc1ccc(CNC(=O)c2cccc(N(C)C)c2)cc1	.	1.85µM	.	.	.	.
COc1ccc(OCc2cc(C(=O)N(C)Cc3cc(C)no3)no2)c(Cl)c1	99	.	.	/	72	/
CCS(=O)(=O)N1CCN(C(C)CCc2ccccc2)CC1 (stereo unspecified)	.	3.3µM	.	.	.	.
Cc1cccn2c(=O)c3cc(C#N)c(=NC(=O)c4ccco4)n(Cc4ccco4)c3nc12	.	?	?	.	.	.
COc1ccc(CN2CCNC(=O)C2CC(=O)N(C)Cc2ccno2)c(F)c1 (stereo unspecified)	.	?	.	.	.	.
Cc1cccc(-c2nc3cc([N+](=O)[O-])ccc3o2)c1	92	.	.	.	36	?
COc1ccc(NC(=O)CC2C(=O)N(C)C(=S)N2Cc2ccc3c(c2)OCO3)cc1 (stereo unspecified)	.	.	.	.	.	11µM
COc1ccc(CCn2c(-c3cccc([N+](=O)[O-])c3)nc3nc4ccccc4nc32)cc1OC	.	?	.	.	.	.
Cc1cc2nc(/N=C(\N)NC(=O)C(C)C)nc(C)c2cc1C	.	2.6µM	2.6µM	?	.	?
Clc1ccc2c(NNc3ccccc3Cl)ccnc2c1	.	?	?	.	.	.
O=C(c1ccc(Cl)c(S(=O)(=O)N2CCCCC2)c1)N1CCCCC1	.	.	.	?	.	.
COc1ccccc1Nc1nc(N)nc(CN2CCCCCC2)n1	.	/	?	.	.	.
Cc1nnc(N2C(=O)C(O)=C(C(=O)c3ccco3)C2c2ccc(C(C)C)cc2)s1 (stereo unspecified)	64	?	.	.	40	.
CCCN(CCC)CCCNC(=O)c1cn(C)c2ccc(S(=O)(=O)N(C)C3CCCCC3)cc2c1=O	.	.	?	?	.	.
COc1ccc(C2=NN(S(C)(=O)=O)C(c3ccc4nccnc4c3)C2)cc1 (stereo unspecified)	60	.	.	?	79	?
O=C(N/N=C/c1cc([N+](=O)[O-])ccc1O)c1cc(-c2ccccc2)nc2ccccc12	.	.	2.9µM	8.9µM	.	2.5µM
Cc1cc(-c2ccccc2)nc(N(C)NC(=O)c2cccc(C(F)(F)F)c2)c1S(C)(=O)=O	.	3.7µM	/	.	.	?
O=c1oc2cc(OCc3c(F)cccc3Cl)ccc2cc1-c1ccccn1	.	?	.	?	.	.
SMILES	Shiga inhibitor	Pf growth 96h	Pf growth 48h	Lassa entry inh	CHX counter	Marburg entry inh
CCN(CC)CCOC(=O)C12CC3CC(CC(C3)C1)C2	.	.	.	.	.	.
O=C(O)c1cccc(N2C(=O)CSC2=S)c1	.	5.86µM	/	.	18.5	?
Cc1c(NC(=O)CSc2ccccc2Cl)c(=O)n(-c2ccccc2)n1C	.	.	.	?	.	.
O=C(Nc1ccc(F)c(Cl)c1)c1ccc2c(c1)OCO2	105	?	.	.	51	.
CCCCC1=CC2=C(c3ccco3)C(=O)C(C)(OC(=O)c3ccc(OC)cc3)C(=O)C2=CN1CCCCO (stereo unspecified)	.	?	?	/	.	?
Cc1cc(C(=O)NNC(=S)NC(C)c2ccccc2)c2ccccc2n1 (stereo unspecified)	.	10.4µM	.	.	.	.
COCC(C)n1c(C)cc(C(=O)COC(=O)c2ccc3c(c2)NC(=O)CS3)c1C (stereo unspecified)	.	7.38µM	10.4µM	.	.	.

Screening data from PubChem BioAssay.
